Data taken from article PMC7862700, “An all-to-all approach to the identification of sequence-specific readers for epigenetic DNA modifications on cytosine”.

Tests used:
Experiment in all cases: DAPPL (digital affinity profiling via proximity ligation, sequencing); 10 mM Tris-HCl pH 7.5, 50 mM NaCl, 1 mM DTT, 4% glycerol, room temperature, 30 min; GST-TFs on glutathione beads, 16-mer random dsDNA library, 0.1% formaldehyde crosslink after washing; high values mean tight binding
[1] = target: T1, FEV (Homo sapiens, UniProt Q99581 1-238); settings: protein: recombinant; tags: N-terminal GST; dsDNA, one strand shown
T1 sequence: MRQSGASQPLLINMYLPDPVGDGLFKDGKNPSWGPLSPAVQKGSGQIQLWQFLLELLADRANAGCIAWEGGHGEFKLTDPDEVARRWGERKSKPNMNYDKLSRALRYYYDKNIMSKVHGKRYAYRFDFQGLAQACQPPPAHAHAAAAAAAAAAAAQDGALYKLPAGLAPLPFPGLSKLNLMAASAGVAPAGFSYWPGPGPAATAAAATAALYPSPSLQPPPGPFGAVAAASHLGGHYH
Method in brief: (§1)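 Sequencing on an Illumina NextSeq500 followed washing, crosslinking with 0.1% formaldehyde, proximity ligation (BsaI/T4 ligase, 1 h, 37 °C) and PCR amplification of pools that had been incubated for 30 min at room temperature with 200 nmole of a random double-stranded 16-mer DNA library in Tris/NaCl/DTT/glycerol buffer. Each pool held DNA-barcoded human transcription factors, expressed in yeast as GST fusions and captured on glutathione beads, plus a tag-only sample. Binding signal is a hexamer's read frequency for a factor divided by its frequency in the tag-only sample.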

[2] = target: ETV5 (Homo sapiens, UniProt P41161 1-510); settings: protein: recombinant; tags: N-terminal GST; dsDNA, one strand shown
Method in brief: as §1

[3] = target: HSF1 (Homo sapiens, UniProt Q00613 1-529); settings: protein: recombinant; tags: N-terminal GST; chain copies: 3; dsDNA, one strand shown
Method in brief: as §1

[4] = target: T2, SPIC (Homo sapiens, UniProt Q8N5J4 1-248); settings: protein: recombinant; tags: N-terminal GST; dsDNA, one strand shown
T2 sequence: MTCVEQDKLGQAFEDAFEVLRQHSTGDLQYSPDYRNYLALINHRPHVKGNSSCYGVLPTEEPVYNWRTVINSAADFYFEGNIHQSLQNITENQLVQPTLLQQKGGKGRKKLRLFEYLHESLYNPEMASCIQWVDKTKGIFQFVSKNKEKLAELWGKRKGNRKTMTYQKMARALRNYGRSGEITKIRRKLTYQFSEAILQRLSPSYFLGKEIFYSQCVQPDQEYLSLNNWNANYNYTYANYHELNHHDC
Method in brief: as §1

[5] = target: ELF4 (Homo sapiens, UniProt Q99607 1-663); settings: protein: recombinant; tags: N-terminal GST; dsDNA, one strand shown
Method in brief: as §1

[6] = target: T3, ELK4 (Homo sapiens, UniProt P28324-2 1-405); settings: protein: recombinant; tags: N-terminal GST; dsDNA, one strand shown
T3 sequence: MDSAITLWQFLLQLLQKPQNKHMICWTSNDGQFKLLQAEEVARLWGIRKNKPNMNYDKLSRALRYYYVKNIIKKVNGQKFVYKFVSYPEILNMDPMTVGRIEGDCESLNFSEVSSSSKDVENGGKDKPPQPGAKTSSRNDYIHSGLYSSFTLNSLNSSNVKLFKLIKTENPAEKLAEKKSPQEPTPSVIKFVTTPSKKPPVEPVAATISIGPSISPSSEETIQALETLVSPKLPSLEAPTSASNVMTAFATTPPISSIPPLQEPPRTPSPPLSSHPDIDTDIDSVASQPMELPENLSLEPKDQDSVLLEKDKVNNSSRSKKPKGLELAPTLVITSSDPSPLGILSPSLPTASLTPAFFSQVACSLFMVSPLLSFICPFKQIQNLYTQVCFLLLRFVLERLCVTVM
Method in brief: as §1

[7] = target: T4, ETV2 (Homo sapiens, UniProt O00321 1-342); settings: protein: recombinant; tags: N-terminal GST; dsDNA, one strand shown
T4 sequence: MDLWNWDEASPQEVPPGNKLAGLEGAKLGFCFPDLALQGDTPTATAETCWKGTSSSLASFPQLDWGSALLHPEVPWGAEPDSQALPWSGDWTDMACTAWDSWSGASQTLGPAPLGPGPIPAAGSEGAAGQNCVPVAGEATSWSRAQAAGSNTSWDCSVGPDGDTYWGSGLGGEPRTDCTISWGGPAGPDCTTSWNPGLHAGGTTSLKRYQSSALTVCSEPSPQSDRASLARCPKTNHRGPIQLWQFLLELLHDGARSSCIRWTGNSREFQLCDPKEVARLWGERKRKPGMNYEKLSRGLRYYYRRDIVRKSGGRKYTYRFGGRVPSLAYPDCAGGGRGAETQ
Method in brief: as §1

[8] = target: T5, ELF3 (Homo sapiens, UniProt P78545 1-371); settings: protein: recombinant; tags: N-terminal GST; dsDNA, one strand shown
T5 sequence: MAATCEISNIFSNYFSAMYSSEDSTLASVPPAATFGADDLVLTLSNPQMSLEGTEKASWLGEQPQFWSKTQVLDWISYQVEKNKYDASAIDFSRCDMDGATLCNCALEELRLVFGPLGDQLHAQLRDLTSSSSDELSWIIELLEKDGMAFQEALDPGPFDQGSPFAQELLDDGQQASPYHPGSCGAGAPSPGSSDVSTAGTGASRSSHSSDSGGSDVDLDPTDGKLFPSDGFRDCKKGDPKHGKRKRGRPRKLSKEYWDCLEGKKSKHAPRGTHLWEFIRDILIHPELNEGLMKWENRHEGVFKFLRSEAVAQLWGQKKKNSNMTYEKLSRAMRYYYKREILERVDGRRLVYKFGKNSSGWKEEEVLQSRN
Method in brief: as §1

[9] = target: CRX (Homo sapiens, UniProt O43186 1-299); settings: protein: recombinant; tags: N-terminal GST; dsDNA, one strand shown
Method in brief: as §1

[10] = target: ETV1 (Homo sapiens, UniProt P50549 1-477); settings: protein: recombinant; tags: N-terminal GST; dsDNA, one strand shown
Method in brief: as §1

CRX, sequence (O43186 whole entry): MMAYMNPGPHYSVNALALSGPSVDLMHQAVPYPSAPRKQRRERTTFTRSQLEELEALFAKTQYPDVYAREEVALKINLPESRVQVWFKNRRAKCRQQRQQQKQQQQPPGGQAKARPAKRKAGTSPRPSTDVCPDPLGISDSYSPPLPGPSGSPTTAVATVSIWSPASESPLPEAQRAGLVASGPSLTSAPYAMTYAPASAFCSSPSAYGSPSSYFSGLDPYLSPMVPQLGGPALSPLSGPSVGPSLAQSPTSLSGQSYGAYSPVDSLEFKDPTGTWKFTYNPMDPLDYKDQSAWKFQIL
ETV1, sequence (P50549 whole entry): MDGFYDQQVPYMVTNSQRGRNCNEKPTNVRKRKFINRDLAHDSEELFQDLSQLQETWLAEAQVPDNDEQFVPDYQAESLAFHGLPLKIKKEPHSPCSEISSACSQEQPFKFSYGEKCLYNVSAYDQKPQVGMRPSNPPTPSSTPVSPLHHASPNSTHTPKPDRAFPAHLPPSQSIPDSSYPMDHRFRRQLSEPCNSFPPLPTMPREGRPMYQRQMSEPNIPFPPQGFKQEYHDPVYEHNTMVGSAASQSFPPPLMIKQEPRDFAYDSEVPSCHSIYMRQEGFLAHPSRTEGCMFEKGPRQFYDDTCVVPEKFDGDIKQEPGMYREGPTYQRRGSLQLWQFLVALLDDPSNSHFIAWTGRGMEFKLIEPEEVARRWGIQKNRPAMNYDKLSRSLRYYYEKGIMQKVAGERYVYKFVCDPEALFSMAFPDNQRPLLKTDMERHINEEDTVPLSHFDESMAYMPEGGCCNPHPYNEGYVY
HSF1, sequence (Q00613 whole entry): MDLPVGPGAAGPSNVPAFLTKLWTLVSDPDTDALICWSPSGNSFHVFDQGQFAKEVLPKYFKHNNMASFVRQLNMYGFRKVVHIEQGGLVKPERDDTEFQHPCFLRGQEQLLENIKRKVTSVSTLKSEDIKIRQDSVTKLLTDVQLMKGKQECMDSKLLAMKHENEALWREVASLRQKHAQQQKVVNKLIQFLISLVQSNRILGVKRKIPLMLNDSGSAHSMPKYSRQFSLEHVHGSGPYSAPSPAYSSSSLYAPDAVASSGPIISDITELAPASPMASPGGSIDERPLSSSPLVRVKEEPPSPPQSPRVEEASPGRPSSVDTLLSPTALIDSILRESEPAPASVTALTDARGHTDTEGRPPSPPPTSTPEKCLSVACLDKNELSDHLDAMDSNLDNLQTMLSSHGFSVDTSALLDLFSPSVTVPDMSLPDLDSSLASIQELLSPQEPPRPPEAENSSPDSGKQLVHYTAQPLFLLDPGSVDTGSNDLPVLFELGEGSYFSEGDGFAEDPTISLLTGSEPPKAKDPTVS
ELF4, sequence (Q99607 whole entry): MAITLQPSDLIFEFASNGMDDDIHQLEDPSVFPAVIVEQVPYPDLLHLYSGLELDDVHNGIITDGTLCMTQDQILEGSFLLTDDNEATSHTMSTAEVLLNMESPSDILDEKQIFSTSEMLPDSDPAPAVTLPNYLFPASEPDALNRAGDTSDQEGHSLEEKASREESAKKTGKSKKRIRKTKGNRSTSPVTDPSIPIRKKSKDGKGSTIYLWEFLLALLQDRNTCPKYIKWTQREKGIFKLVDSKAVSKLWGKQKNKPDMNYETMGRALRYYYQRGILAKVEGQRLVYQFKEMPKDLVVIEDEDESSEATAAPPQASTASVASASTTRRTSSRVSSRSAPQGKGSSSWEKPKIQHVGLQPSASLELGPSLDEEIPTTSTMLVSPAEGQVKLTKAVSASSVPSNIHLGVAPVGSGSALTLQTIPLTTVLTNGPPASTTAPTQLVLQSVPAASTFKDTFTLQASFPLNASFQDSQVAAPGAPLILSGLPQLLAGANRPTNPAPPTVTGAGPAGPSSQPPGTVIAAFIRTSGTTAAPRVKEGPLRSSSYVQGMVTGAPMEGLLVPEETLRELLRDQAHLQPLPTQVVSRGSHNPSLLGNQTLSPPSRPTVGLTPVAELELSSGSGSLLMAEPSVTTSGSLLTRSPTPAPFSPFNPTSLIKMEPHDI
ETV5, sequence (P41161 whole entry): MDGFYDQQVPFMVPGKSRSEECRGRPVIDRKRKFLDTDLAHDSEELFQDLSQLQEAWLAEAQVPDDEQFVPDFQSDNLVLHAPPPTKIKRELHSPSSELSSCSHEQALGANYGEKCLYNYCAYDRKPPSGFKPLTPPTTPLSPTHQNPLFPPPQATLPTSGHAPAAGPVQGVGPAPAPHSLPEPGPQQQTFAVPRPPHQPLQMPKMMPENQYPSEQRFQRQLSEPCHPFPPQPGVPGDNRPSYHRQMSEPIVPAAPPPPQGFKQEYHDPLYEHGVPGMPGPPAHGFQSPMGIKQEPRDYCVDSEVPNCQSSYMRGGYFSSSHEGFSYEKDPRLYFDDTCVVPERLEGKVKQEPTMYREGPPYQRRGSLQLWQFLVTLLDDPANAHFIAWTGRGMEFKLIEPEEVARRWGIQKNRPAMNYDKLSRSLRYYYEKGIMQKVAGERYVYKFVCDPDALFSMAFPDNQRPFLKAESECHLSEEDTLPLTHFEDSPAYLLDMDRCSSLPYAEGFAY

For ACTATC, the binding signal [1] was 1.13 fold enrichment (6-mer frequency, TF over GST control), the binding signal [2] was 1.13 fold enrichment (6-mer frequency, TF over GST control) and the binding signal [3] was 1.13 fold enrichment (6-mer frequency, TF over GST control). The binding signal [4] was 1.19 fold enrichment (6-mer frequency, TF over GST control), the binding signal [5] was 1.24 fold enrichment (6-mer frequency, TF over GST control) and the binding signal [6] was 1.2 fold enrichment (6-mer frequency, TF over GST control). For the same sequence, the binding signal [7] was 1.32 fold enrichment (6-mer frequency, TF over GST control), the binding signal [8] was 1.22 fold enrichment (6-mer frequency, TF over GST control) and the binding signal [9] was 1.15 fold enrichment (6-mer frequency, TF over GST control). The binding signal [10] was 1.15 fold enrichment (6-mer frequency, TF over GST control).
